Reference: ChEMBL document CHEMBL1961873, “Compounds: GSK PKIS; Assays: Nanosyn kinase panel” (2012)

Tests used:
[1] = target: Platelet-derived growth factor receptor beta (Homo sapiens) (UniProt P09619); details: at 1 µM;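 note: each value is a mean percent inhibition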
[2] = target: Tyrosine-protein kinase FRK (Homo sapiens) (UniProt P42685); details: at 0.1 µM
[3] = target: Tyrosine-protein kinase FRK (Homo sapiens) (UniProt P42685); details: at 1 µM
[4] = target: Protein-tyrosine kinase 2-beta (Homo sapiens) (UniProt Q14289); details: at 0.1 µM
[5] = target: Protein-tyrosine kinase 2-beta (Homo sapiens) (UniProt Q14289); details: at 1 µM
[6] = target: Proto-oncogene tyrosine-protein kinase receptor Ret (Homo sapiens) (UniProt P07949); details: at 0.1 µM
Chain of Proto-oncogene tyrosine-protein kinase receptor Ret (Homo sapiens) (P07949 whole entry): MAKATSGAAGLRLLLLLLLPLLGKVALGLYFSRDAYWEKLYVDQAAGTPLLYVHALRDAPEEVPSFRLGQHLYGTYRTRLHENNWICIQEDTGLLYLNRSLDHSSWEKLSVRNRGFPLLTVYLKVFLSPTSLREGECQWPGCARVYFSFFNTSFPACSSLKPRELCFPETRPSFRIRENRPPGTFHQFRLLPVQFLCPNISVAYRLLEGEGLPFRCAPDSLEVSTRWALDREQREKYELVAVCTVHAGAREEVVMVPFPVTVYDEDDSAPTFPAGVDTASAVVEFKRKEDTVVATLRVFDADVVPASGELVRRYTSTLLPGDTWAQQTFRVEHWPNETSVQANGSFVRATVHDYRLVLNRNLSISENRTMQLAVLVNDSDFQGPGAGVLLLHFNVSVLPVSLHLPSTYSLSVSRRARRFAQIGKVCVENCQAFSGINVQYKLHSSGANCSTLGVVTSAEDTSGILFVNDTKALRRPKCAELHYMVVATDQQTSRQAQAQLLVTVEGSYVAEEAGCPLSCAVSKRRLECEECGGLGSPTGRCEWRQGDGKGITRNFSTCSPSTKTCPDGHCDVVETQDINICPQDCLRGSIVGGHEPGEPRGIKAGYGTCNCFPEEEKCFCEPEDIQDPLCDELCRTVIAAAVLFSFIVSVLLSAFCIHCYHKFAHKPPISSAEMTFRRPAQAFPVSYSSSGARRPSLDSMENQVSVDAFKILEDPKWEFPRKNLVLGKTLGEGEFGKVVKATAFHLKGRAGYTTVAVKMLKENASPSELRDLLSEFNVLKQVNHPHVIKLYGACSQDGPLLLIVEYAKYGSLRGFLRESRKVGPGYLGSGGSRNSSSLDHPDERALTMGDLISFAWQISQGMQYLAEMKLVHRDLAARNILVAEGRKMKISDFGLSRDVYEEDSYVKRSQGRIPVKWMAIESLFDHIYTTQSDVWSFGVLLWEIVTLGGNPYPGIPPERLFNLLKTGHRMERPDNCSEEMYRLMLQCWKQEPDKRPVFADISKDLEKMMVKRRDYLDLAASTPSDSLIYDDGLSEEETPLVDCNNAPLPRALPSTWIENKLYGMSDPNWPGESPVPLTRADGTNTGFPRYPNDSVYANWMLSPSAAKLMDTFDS

[7] = target: Proto-oncogene tyrosine-protein kinase receptor Ret (Homo sapiens) (UniProt P07949); details: at 1 µM
[8] = system: Proto-oncogene tyrosine-protein kinase receptor Ret (Homo sapiens), P07949 [V804L]; details: at 0.1 µM
Chain of Proto-oncogene tyrosine-protein kinase receptor Ret (Homo sapiens), P07949 [V804L] (P07949 whole entry V804L): as the sequence (P07949 whole entry) above, with V804L counted along it

[9] = system: Proto-oncogene tyrosine-protein kinase receptor Ret (Homo sapiens), P07949 [V804L]; details: at 1 µM
[10] = system: Proto-oncogene tyrosine-protein kinase receptor Ret (Homo sapiens), P07949 [Y791F]; details: at 0.1 µM
Chain of Proto-oncogene tyrosine-protein kinase receptor Ret (Homo sapiens), P07949 [Y791F] (P07949 whole entry Y791F): as the sequence (P07949 whole entry) above, with Y791F counted along it

[11] = system: Proto-oncogene tyrosine-protein kinase receptor Ret (Homo sapiens), P07949 [Y791F]; details: at 1 µM
[12] = target: Macrophage-stimulating protein receptor (Homo sapiens) (UniProt Q04912); details: at 0.1 µM
[13] = target: Macrophage-stimulating protein receptor (Homo sapiens) (UniProt Q04912); details: at 1 µM
[14] = target: Proto-oncogene tyrosine-protein kinase ROS (Homo sapiens) (UniProt P08922); details: at 0.1 µM
Chain of Proto-oncogene tyrosine-protein kinase ROS (Homo sapiens) (P08922 whole entry): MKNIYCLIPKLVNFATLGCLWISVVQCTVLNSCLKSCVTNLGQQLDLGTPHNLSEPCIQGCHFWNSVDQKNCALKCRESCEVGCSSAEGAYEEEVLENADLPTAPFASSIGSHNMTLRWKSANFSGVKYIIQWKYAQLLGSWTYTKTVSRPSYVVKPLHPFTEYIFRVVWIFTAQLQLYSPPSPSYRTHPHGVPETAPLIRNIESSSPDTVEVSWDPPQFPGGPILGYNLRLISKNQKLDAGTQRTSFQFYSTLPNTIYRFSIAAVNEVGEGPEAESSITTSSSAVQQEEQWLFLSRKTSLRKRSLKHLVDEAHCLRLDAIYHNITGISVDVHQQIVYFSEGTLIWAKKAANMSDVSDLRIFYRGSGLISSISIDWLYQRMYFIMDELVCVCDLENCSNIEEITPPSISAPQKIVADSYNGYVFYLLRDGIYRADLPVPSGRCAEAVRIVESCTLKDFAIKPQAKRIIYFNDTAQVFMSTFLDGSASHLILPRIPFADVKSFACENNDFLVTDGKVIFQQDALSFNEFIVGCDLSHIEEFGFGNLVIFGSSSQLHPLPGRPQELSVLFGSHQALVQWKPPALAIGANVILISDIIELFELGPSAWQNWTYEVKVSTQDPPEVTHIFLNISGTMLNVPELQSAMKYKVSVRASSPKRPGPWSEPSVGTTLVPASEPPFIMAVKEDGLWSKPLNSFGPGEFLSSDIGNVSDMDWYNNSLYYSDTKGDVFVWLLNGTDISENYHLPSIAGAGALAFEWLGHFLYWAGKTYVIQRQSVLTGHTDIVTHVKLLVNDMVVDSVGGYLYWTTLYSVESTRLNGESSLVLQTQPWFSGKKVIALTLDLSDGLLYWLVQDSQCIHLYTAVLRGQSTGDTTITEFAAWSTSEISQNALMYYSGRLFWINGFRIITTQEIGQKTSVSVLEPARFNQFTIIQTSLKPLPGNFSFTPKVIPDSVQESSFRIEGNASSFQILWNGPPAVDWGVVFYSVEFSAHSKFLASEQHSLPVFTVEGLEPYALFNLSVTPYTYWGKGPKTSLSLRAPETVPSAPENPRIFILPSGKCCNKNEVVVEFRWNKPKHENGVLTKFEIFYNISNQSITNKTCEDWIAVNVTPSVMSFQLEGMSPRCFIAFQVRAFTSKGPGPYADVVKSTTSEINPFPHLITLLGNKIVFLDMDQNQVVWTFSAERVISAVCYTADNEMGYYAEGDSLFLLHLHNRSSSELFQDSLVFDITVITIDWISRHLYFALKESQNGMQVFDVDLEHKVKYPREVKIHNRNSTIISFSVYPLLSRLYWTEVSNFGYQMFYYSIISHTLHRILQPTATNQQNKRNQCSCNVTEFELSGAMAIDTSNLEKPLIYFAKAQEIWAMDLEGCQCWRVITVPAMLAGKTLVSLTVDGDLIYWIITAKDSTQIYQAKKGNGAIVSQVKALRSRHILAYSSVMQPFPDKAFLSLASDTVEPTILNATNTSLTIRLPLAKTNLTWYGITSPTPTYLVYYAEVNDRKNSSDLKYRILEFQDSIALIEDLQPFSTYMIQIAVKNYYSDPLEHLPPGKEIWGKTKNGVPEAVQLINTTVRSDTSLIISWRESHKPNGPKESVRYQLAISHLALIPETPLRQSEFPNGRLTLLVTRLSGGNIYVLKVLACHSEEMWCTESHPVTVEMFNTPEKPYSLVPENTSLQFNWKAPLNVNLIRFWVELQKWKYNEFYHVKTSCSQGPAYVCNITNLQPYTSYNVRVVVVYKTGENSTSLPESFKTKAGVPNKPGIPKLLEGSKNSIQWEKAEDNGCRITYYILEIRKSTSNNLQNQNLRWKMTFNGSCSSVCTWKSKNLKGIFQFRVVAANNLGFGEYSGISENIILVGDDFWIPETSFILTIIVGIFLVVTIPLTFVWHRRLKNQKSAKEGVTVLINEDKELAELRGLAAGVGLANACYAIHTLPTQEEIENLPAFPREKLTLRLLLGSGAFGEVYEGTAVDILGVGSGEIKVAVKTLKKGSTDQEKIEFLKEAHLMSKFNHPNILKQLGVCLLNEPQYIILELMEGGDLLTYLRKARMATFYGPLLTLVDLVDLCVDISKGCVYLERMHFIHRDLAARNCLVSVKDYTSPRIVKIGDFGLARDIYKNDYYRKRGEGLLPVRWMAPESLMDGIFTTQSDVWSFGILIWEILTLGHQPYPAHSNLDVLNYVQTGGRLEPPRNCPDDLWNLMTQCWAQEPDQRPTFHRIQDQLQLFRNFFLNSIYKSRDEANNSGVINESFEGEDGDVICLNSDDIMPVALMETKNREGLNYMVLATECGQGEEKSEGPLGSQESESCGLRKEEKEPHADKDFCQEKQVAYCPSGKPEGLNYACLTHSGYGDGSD

[15] = target: Proto-oncogene tyrosine-protein kinase ROS (Homo sapiens) (UniProt P08922); details: at 1 µM
[16] = target: Proto-oncogene tyrosine-protein kinase Src (Homo sapiens) (UniProt P12931); details: at 0.1 µM
Chain of Proto-oncogene tyrosine-protein kinase Src (Homo sapiens) (P12931 2-536 limits assumed): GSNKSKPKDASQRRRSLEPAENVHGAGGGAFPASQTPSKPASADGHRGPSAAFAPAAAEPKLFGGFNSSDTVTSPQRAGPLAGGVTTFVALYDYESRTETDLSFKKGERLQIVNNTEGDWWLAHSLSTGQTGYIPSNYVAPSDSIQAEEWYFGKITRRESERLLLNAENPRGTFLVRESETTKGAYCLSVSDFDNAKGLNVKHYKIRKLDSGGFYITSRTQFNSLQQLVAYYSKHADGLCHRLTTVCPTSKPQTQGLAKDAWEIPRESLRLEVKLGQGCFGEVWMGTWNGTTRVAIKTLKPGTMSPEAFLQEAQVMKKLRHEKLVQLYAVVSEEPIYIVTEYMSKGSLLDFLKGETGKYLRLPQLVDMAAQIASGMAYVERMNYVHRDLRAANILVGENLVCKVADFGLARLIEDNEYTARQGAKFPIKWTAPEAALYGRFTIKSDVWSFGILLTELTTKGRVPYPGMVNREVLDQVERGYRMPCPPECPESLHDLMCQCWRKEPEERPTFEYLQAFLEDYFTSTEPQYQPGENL

[17] = target: Proto-oncogene tyrosine-protein kinase Src (Homo sapiens) (UniProt P12931); details: at 1 µM
[18] = target: Tyrosine-protein kinase Srms (Homo sapiens) (UniProt Q9H3Y6); details: at 0.1 µM
Chain of Tyrosine-protein kinase Srms (Homo sapiens) (Q9H3Y6 whole entry): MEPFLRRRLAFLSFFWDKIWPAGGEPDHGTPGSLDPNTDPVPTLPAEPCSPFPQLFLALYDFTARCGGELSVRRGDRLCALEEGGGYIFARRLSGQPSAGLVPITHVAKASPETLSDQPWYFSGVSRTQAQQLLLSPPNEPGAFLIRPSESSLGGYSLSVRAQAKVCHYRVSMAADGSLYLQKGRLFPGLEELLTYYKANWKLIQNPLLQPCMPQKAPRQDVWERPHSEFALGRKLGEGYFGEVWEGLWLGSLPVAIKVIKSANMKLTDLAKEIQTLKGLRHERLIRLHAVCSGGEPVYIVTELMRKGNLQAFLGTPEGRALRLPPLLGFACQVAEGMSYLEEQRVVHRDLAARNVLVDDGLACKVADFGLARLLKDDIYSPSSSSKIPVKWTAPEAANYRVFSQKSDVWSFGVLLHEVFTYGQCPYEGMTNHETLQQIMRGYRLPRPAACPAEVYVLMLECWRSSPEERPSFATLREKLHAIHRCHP

[19] = target: Tyrosine-protein kinase Srms (Homo sapiens) (UniProt Q9H3Y6); details: at 1 µM
[20] = target: Tyrosine-protein kinase SYK (Homo sapiens) (UniProt P43405); details: at 0.1 µM;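 note: reported percentages are mean inhibition values for SYK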

Chain of Tyrosine-protein kinase FRK (Homo sapiens) (P42685 whole entry): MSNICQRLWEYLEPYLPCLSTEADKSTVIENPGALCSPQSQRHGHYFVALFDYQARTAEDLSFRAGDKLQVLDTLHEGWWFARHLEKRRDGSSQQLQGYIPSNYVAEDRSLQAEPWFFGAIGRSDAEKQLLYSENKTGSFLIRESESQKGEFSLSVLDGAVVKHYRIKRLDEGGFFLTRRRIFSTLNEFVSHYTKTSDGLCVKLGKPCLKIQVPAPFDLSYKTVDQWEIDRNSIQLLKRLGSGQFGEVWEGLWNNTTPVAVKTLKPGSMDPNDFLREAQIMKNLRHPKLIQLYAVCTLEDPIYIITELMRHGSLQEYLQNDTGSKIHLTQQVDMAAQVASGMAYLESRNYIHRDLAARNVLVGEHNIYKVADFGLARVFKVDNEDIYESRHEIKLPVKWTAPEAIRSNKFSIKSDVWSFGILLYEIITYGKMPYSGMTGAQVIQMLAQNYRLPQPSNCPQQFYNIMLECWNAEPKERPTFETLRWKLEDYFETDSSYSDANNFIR

SMILES | inhibition [1] [%] | inhibition [2] [%] | inhibition [3] [%] | inhibition [4] [%] | inhibition [5] [%] | inhibition [6] [%] | inhibition [7] [%] | inhibition [8] [%] | inhibition [9] [%] | inhibition [10] [%] | inhibition [11] [%] | inhibition [12] [%] | inhibition [13] [%] | inhibition [14] [%] | inhibition [15] [%] | inhibition [16] [%] | inhibition [17] [%] | inhibition [18] [%] | inhibition [19] [%] | inhibition [20] [%]
O=C(O[C@H]1CN[C@H](C#Cc2cc3ncnc(Nc4ccc(Cc5ccccc5)cc4)c3s2)C1)N1CCOCC1 | 0.85 | 1.3 | 1.99 | 0.11 | -6.94 | 3.39 | 5.06 | 1.75 | 2.21 | 1.94 | 4.61 | 2.34 | 3.27 | -0.61 | 2.78 | 3.84 | 7.75 | -3.02 | -2.02 | -0.1
Cc1ccc(O)cc1Nc1ccnc2cc(-c3ccccn3)ccc12 | 87 | 18.9 | 68.2 | 10.1 | 17.6 | 84.2 | 89.8 | 4.72 | 3.44 | 92.3 | 93.5 | -2 | 4.51 | 6.57 | 7.97 | 61 | 90.4 | 9.32 | 39.8 | -5.01
CS(=O)(=O)CCNCc1ccc(-c2ccc3ncnc(Nc4ccc(OCc5ccccc5)c(C(F)(F)F)c4)c3c2)o1 | 2 | 3.35 | 2.29 | 8.29 | 7.02 | 5.03 | 2.3 | 3.65 | 4.42 | 6.07 | 6.81 | -2.49 | -4.8 | 3.04 | 6.52 | 6.38 | 7.74 | -2.3 | -1.62 | -2.88
CN1CCC(n2cnc(-c3ccc(F)cc3)c2-c2ccnc(N)n2)CC1 | 29.6 | 0.15 | 1.13 | -2.24 | 6.37 | 5.6 | 18.7 | 1.63 | 13.3 | 4.75 | 27.5 | 5.16 | -2.05 | 2.9 | 15.1 | 1.96 | 10.6 | 1.38 | 0.46 | 2.67
CCNC(=O)O[C@H]1CN[C@H](C#Cc2cc3ncnc(Nc4ccc(OCc5cccc(F)c5)c(Cl)c4)c3s2)C1 | 5.63 | 1.7 | 1.79 | 9.03 | 7.74 | 2 | 3.91 | 2.16 | 0.84 | 1.93 | 2.83 | 3.96 | 3.52 | 4.68 | 3.52 | 0.25 | 6.91 | -0.91 | -2.79 | -1.96
COc1cc(/C=N/Nc2ncnc3[nH]ncc23)ccc1O | 67 | 2.72 | 3.55 | 11.4 | 29.7 | 59 | 83.4 | 17.8 | 68.6 | 56.7 | 80.9 | -1.46 | 17 | 5.97 | 27 | 27.9 | 83.2 | -0.95 | 6.55 | -7.54
Cc1cccc(Nc2ncc(-c3ccccc3)o2)c1 | 37.2 | -0.04 | 3.76 | -0.77 | 4.02 | 1.88 | 7.33 | 0.92 | 4.53 | 2.77 | 6.11 | 3.38 | -0.6 | 6.3 | 7.89 | 8.62 | 19.3 | 0.16 | -0.12 | 1.35
CNC(=O)c1cc(-c2ccc(F)cc2)cc(-c2ccc(S(=O)(=O)N3CCCC3)cc2)c1N | 6.26 | 2.42 | 2.21 | 2.65 | 7.64 | 2.88 | 2.96 | 2.49 | 5.41 | 3.21 | 2.82 | 1.89 | 4.58 | 4.64 | 6.55 | 5.46 | 6.17 | 2.11 | -2.91 | -0.29
NS(=O)(=O)c1ccc(N/N=C2\C(=O)Nc3ccc4ncccc4c32)cc1 | 82.8 | 0.32 | 4.11 | 6.43 | 43.2 | 37.3 | 78.9 | 57.7 | 82.7 | 45.3 | 77.7 | 2.25 | 13.3 | 8.1 | 35.3 | 19.3 | 71.1 | -0.11 | 3.96 | -9.38
CN(C)CCOc1ccc(-c2nc(-c3ccncc3)c(-c3ccc4c(c3)CC/C4=N\O)[nH]2)cc1 | 15.7 | 2.18 | 1.99 | 5.76 | 10.5 | 5.96 | 7.06 | 3.07 | 6.45 | 2.28 | 20.2 | -1.14 | 7.41 | 3.61 | 5.38 | 0.25 | 11.9 | -1.81 | -0.6 | -2.98
NS(=O)(=O)c1ccc(Nc2ncc(-c3ccccc3)o2)cc1 | 46.6 | 1.2 | 1.36 | 10.6 | 19.8 | 3.66 | 7.66 | 3.57 | 10 | 0.77 | 7.3 | 4 | 6.45 | 3.2 | 13.1 | 1.97 | 18.3 | -0.76 | 0.22 | 3.95
COc1ccc2c(-c3ccnc(Nc4cccc(OC(F)(F)F)c4)n3)cnn2n1 | 32.6 | 1.94 | 1.99 | 14.4 | 59.9 | 3.2 | 8.79 | 3.12 | 12.5 | 1.41 | 11.9 | 2.53 | 9.83 | 11.1 | 46.5 | 5.55 | 23.6 | -1.28 | 1.58 | -2.58
Cc1cccc2c1NC(=O)/C2=N\Nc1ccc(S(N)(=O)=O)cc1 | 10.2 | 1.71 | 0.62 | 3.22 | 9.89 | 1.83 | 5.76 | 3.14 | 7.11 | 2.74 | 18.8 | 4.93 | 2.48 | 2.26 | 1.51 | 4.47 | 6.45 | -0.7 | -2.11 | 3.45
